VHR inh abs = VHR1 phosphatase inhibitors, primary screen, biochemical, absorbance, uHTS. 290,000 tested, 0.52% active. Dual specificity protein phosphatase 3 (Homo sapiens), P51452. recombinant VHR phosphatase, pNPP absorbance. inhibition, % at 13.3 µM. AID 1654, 2009; in the data active = inhibition above about 50%
BoNT A protease = BoNT/A light chain protease inhibitors, primary screen, biochemical, flow cytometry, MLPCN library; multiplex microsphere protease substrate cleavage; AID 588499, 2011; Botulinum neurotoxin type A light chain protease (Clostridium botulinum A str. ATCC 3502); 360,000 tested, 0.17% active; inhibition, % at 10 µM
Bead autofluor = compound fluorescence in toxin protease inhibitor counterscreen; compound autofluorescence counterscreen, microsphere flow cytometry; hits give high values; fluorescence intensity (concentration not given with the values); 360,000 tested, 3.1% active; in the data active = fluorescence intensity above about 16000; inconclusive = no clear call, values can overlap the other calls
Anthrax LF inh2 = Bacillus anthracis LF protease inhibitors, primary screen, biochemical, multiplex microsphere, MLPCN library. 360,000 tested, 0.12% active. multiplex microsphere protease cleavage assay. inhibition, % at 10 µM. AID 588501, 2011. Lethal factor (Bacillus anthracis), P15917
Target sequence (P15917 whole entry, looked up): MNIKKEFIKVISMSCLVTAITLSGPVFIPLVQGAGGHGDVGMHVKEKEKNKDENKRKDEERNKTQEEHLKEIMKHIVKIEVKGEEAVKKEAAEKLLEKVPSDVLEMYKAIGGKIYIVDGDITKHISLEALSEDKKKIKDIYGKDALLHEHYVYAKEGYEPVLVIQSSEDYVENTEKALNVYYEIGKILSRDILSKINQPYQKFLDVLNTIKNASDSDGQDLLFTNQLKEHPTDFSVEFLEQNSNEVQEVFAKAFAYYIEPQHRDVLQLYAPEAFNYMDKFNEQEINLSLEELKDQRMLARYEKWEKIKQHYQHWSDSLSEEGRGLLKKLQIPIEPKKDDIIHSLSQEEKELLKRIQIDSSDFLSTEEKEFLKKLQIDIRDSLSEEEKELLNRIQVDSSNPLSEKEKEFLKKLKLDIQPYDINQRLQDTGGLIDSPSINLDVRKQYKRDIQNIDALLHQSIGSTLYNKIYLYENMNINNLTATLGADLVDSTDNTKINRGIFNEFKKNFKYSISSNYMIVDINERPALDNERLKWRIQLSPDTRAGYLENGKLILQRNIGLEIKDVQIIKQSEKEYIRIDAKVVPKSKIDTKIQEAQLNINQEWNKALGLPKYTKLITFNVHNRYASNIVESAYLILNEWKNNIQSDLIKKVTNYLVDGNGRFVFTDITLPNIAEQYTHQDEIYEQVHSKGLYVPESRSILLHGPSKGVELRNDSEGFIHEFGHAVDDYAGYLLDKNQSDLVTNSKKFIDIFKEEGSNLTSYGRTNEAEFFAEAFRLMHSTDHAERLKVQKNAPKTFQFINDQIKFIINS
MazF activator = activators of E. coli MazEF toxin-antitoxin RNase, primary screen, biochemical, fluorescence, uHTS | FAM/BHQ RNA-DNA oligo cleavage fluorescence, 5 h | activation, % at 20 µM | 350,000 tested, 0.32% active | Endoribonuclease toxin MazF (Escherichia coli (strain K12)), P0AE70; in the data active = activation above about 50%
BoNT-F LC inh = BoNT/F light chain protease inhibitors, primary screen, biochemical, flow cytometry, MLPCN library; Multiplex microsphere protease cleavage assay; inhibition, % at 10 µM; Botulinum neurotoxin type F light chain protease (Clostridium botulinum); 360,000 tested, 0.22% active; in the data active = inhibition above about 35%, passing the limit was not always enough; inconclusive = no clear call, values can overlap the other calls
BoNTA LC inh 2 = BoNT/A light chain protease inhibitors, confirmation, biochemical, flow cytometry, cherry pick 2. inhibition, % at 10 µM. shares compounds with BoNT A protease. multiplex microsphere protease cleavage assay. 150 tested, 10% active; in the data active = inhibition above about 24%
LF protease CP2 = Bacillus anthracis LF protease inhibitors, confirmation, biochemical, multiplex microsphere; shares compounds with BoNT A protease; multiplex microsphere protease cleavage assay; inhibition, % at 10 µM; 150 tested, 7% active; AID 602327, 2012; in the data active = inhibition above about 25%
BoNT-F LC CP2 = BoNT/F light chain protease inhibitors, confirmation, biochemical, flow cytometry, cherry pick 2 | shares compounds with BoNT A protease | multiplex microsphere protease cleavage assay | inhibition, % at 10 µM | 150 tested, 7% active; in the data active = inhibition above about 25%
Of the large screens only hits and unclear results are named; the others gave an inactive call (follow-up assays come after a bar, where shown). In the library only some 4.1% were active in any assay of this set; here they are far more common. Cut-off read from the data, not from the text of the source, unless noted: active = inhibition above about 30%; inconclusive = no clear call, values can overlap the other calls; inactive = below that.

Cc1ccccc1OCC(=O)OCC(=O)c1c[nH]c2ccccc12	none (no result: VHR inh abs) | BoNTA LC inh 2 inactive | LF protease CP2 inactive | BoNT-F LC CP2 inactive
CCOC(=O)c1nnn(-c2nonc2N)c1-c1ccc(C)cc1	none
C[C@@H]1CN([C@@H](C)CO)S(=O)(=O)c2ccc(Br)cc2O[C@@H]1CN(C)Cc1cccnc1	none (no result: VHR inh abs)
CC1CCN(c2ccc3c(c2)S(=O)(=O)c2cccc(C(=O)NC4CC4)c2C3=O)CC1	none (no result: VHR inh abs) | BoNTA LC inh 2 inactive | LF protease CP2 inactive | BoNT-F LC CP2 inactive
COc1cc(/C=N/n2c(=S)[nH]nc(C)c2=O)cc([N+](=O)[O-])c1O	none
CN(C)c1ccc(/C=C2/C[N+](C)(C)C/C(=C/c3ccc(N(C)C)cc3)C2=O)cc1	BoNT A protease 85.5, Anthrax LF inh2 40.9 (no result: VHR inh abs) | BoNTA LC inh 2 47.7 | LF protease CP2 28.4 | BoNT-F LC CP2 inactive
COc1cc(CC(=O)OCC(=O)c2c[nH]c3ccccc23)cc(OC)c1OC	BoNT A protease 50.2 (no result: VHR inh abs) | BoNTA LC inh 2 inactive | LF protease CP2 inactive | BoNT-F LC CP2 inactive
FC(F)(F)c1cc(Nc2ccccc2)nc(-c2ccccn2)n1	none
COc1ccc(CC(=O)OCC(=O)c2c[nH]c3ccccc23)cc1	BoNT A protease 52.7 (no result: VHR inh abs) | BoNTA LC inh 2 inactive | LF protease CP2 inactive | BoNT-F LC CP2 inactive
CC(=NNc1nc2ccccc2o1)c1cc2ccccc2cn1	BoNT A protease 50.8, Anthrax LF inh2 58.9, BoNT-F LC inh 74.3 (no result: VHR inh abs) | BoNTA LC inh 2 inactive | LF protease CP2 26.0 | BoNT-F LC CP2 53.9
COc1cc(NC(C)C(=O)N2CC(C)OC(C)C2)cc(OC)c1 (stereo not drawn)	BoNT-F LC inh inconclusive
Cc1ccc(C(=O)NNC(=O)c2cc(C)nc3ccccc23)cc1	Bead autofluor inconclusive, BoNT-F LC inh inconclusive (no result: VHR inh abs)
CCn1ncc(Br)c1C(=O)Nc1ccc(-c2ccno2)cc1	none
O=C(NCc1ccc(F)cc1)c1cc(C2CCCCN2C(=O)c2ccc(Cl)cc2)on1 (stereo not drawn)	none (no result: VHR inh abs, MazF activator)
COC(=O)c1c(C(=O)OC)c2c(-c3ccccc3)cc3cccc1n32	BoNT A protease 36.9, Anthrax LF inh2 36.7 (no result: VHR inh abs) | BoNTA LC inh 2 inactive | LF protease CP2 inactive | BoNT-F LC CP2 inactive
Nc1ccn([C@@H]2O[C@H](C(=O)N3CCCN(Cc4ccccc4F)CC3)[C@@H](O)[C@H]2O)c(=O)n1	none (no result: VHR inh abs, MazF activator)
CC1CCN(c2ccc3c(c2)S(=O)(=O)c2cccc(C(=O)NC[C@@H]4CCCO4)c2C3=O)CC1	none (no result: VHR inh abs) | BoNTA LC inh 2 inactive | LF protease CP2 inactive | BoNT-F LC CP2 inactive

Bioassay records as filed in PubChem BioAssay.
